# Inconclusive results are not listed. Activity calls are given as the source filed them. Unless noted, how the calls were made is not given here.
# Experiments:
# [1] = qHTS profiling of the MIPE4 collection as inhibitors of Plasmodium falciparum (DD2) proliferation (AID 743345); conditions: P. falciparum Dd2 in erythrocytes, SYBR Green DNA, 72 h; at 28.5 µM (top of the series) unless noted
# Outline: (§1)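 Parasite DNA was quantified by SYBR Green I fluorescence (ex 485, em 535 nm) after overnight lysis in saponin/Triton buffer at room temperature. Cultures at 0.3% parasitemia and 2.5% hematocrit were first exposed to compound for 72 h at 37 C; signals were normalised to artemisinin (0.29 uM) and vehicle wells.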
# [2] = High-throughput drug toxicity screening in the BPDCN cell line Gen2.2 (AID 1224824); conditions: Gen2.2 BPDCN cells; at 45.8 µM (top of the series) unless noted;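 further: cells exposed to compounds for 48 h before reading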
# Outline: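 Gen2.2, 500 cells/well, phenol red-free RPMI/10% FBS/Pen-Strep; 48 h cpd, 37 °C/5% CO2; CTG lum, 15 min RT. Norm: DMSO = 100%, bortezomib 9.2 uM final = 0%.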
# [3] = High-throughput drug toxicity screening in the BPDCN cell line Cal-1 (AID 1224825); conditions: Cal-1 BPDCN cell viability, qHTS; at 45.8 µM (top of the series) unless noted;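 further: cells exposed to compounds for 48 h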
# Outline: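 Viability of the BPDCN line Cal-1 is measured as ATP-based luminescence (CellTiter-Glo) following 48 h incubation with compounds. Percent activity uses DMSO-treated wells as 100% and 9.2 uM bortezomib as 0%.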
# [4] = qHTS assay for measurement of the activity of small molecule inhibitors on Zika virus induced Caspase-3 activity in human iPSC derived neural progenitor cells (hNPCs) (AID 1224857; active means well fitted curve in the direction sought with a large enough effect; an effect the other way counts as inactive or inconclusive; further: % of control where 0% means no effect; nearly all actives have a fitted effect of over 65% in size)
# Outline: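 hNPCs seeded 350 cells/well, cultured 16–20 h; compounds added 1 h before ZIKV (2 FFU/cell), 37 C 6 h. Caspase-Glo 3/7 luminescence after 30 min RT; % inhibition from induction scaled to uninfected (0%) and infected (100%) wells.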
# [5] = qHTS assay for measurement of the activity of small molecule inhibitors on Zika virus induced Caspase-3 activity in human astrocytoma cells (AID 1224859; active means well fitted curve in the direction sought with a large enough effect; an effect the other way counts as inactive or inconclusive;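 further: plate controls were ZIKV-infected untreated cells for no effect and uninfected cells for full effect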)
# Outline: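 Luminescence read-out (Caspase-Glo 3/7, 30 min RT) of caspase activity in SNB-19 cells infected 6 h with ZIKV, 2 FFU/cell, after 1 h compound pretreatment; % inhibition from induction normalised to uninfected (0%) and infected (100%) wells.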
# [6] = qHTS Assay for Identifying Gametocytocidal Compounds (AID 743244; active means well fitted curve in the direction sought with a large enough effect; an effect the other way counts as inactive or inconclusive;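 further: on the % scale 0 is the no-effect control and ±100 the full control effect; actives lower the fluorescent signal which means gametocytes are killed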); conditions: P. falciparum 3D7 stage III-V gametocytes, alamarBlue, 72 h; max response: stronger effect = lower value
# Outline: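 P. falciparum 3D7 stage III–V gametocytes (20,000 cells/well) were exposed to compounds for 72 h at 37 °C, 5% CO2. AlamarBlue was then added for 24 h; decreased resorufin fluorescence (Ex 525/Em 598 nm) indicated loss of viability.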
# [7] = qHTS profiling of the MIPE4 collection as inhibitors of Plasmodium falciparum (3D7) proliferation (AID 743344);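 further: scaled between DMSO vehicle wells and 0.29 µM artemisinin as full inhibition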; conditions: P. falciparum 3D7 in erythrocytes, SYBR Green DNA fluorescence, 72 h; at 28.5 µM (top of the series) unless noted
# Outline: as §1
# [8] = qHTS profiling of the MIPE4 collection as inhibitors of Plasmodium falciparum (DD2) proliferation (Rep 2) (AID 743346); conditions: P. falciparum Dd2 in erythrocytes, SYBR Green DNA, 72 h; at 28.5 µM (top of the series) unless noted
# Outline: as §1
# [9] = qHTS profiling of the MIPE4 collection as inhibitors of Plasmodium falciparum (HB3) proliferation (AID 743347);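 further: plate controls were DMSO vehicle wells for no effect and artemisinin wells for full effect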; conditions: P. falciparum HB3 in erythrocytes, SYBR Green DNA, 72 h; at 28.5 µM (top of the series) unless noted
# Outline: as §1
smiles,measurement,setting,value
CCN(C)C(=O)Oc1cccc([C@H](C)N(C)C)c1,"parasite growth remaining, % of DMSO control (lower = more inhibition)",[1],17.2%
same,"cell viability, % of control (lower = more cytotoxic)",[2],97.8%
same,viability (% of control),[3],73.8%
same,Potency,[4],inactive
same,Potency,[5],inactive
CN(Cc1cc(Br)cc(Br)c1N)C1CCCCC1,max response,[6],-1.96% (inactive)
same,"parasite growth, % of DMSO control",[7],44.4%
same,"parasite growth remaining, % of DMSO control (lower = more inhibition)",[1],113%
same,"parasite growth, % of control (lower = inhibition)",[8],25.7%
same,"growth, % of control",[9],62.3%
same,"cell viability, % of control (lower = more cytotoxic)",[2],226%
same,viability (% of control),[3],107%
same,Potency,[4],inactive
CN1CCCC(n2nc(Cc3ccc(Cl)cc3)c3ccccc3c2=O)CC1 (configuration not stated),max response,[6],32.9% (inactive)
same,"parasite growth, % of DMSO control",[7],5.72%
same,"parasite growth remaining, % of DMSO control (lower = more inhibition)",[1],14%
same,"parasite growth, % of control (lower = inhibition)",[8],7.67%
same,"growth, % of control",[9],2.79%
same,"cell viability, % of control (lower = more cytotoxic)",[2],9.12%
same,viability (% of control),[3],7.4%
same,Potency,[4],inactive
CC(C)(Sc1cc(C(C)(C)C)c(O)c(C(C)(C)C)c1)Sc1cc(C(C)(C)C)c(O)c(C(C)(C)C)c1,max response,[6],-1.03% (inactive)
same,"parasite growth, % of DMSO control",[7],23.4%
same,"parasite growth remaining, % of DMSO control (lower = more inhibition)",[1],26.6%
same,"parasite growth, % of control (lower = inhibition)",[8],24.6%
same,"growth, % of control",[9],19.1%
same,"cell viability, % of control (lower = more cytotoxic)",[2],48.3%
same,viability (% of control),[3],45.2%
same,Potency,[4],inactive
COc1ccccc1OCC(O)COC(N)=O (configuration not stated),"parasite growth, % of DMSO control",[7],94.6%
same,"parasite growth remaining, % of DMSO control (lower = more inhibition)",[1],96.9%
same,"parasite growth, % of control (lower = inhibition)",[8],142%
same,"growth, % of control",[9],111%
same,"cell viability, % of control (lower = more cytotoxic)",[2],109%
same,viability (% of control),[3],124%
same,Potency,[4],inactive
NC(=O)N1c2ccccc2CC(=O)c2ccccc21,max response,[6],34.3% (inactive)
same,"parasite growth, % of DMSO control",[7],92.2%
same,"parasite growth remaining, % of DMSO control (lower = more inhibition)",[1],96.7%
same,"parasite growth, % of control (lower = inhibition)",[8],187%
same,"growth, % of control",[9],102%
same,"cell viability, % of control (lower = more cytotoxic)",[2],104%
same,viability (% of control),[3],112%
same,Potency,[4],inactive
CCC(=O)O[C@]1(C(=O)SCF)[C@H](C)C[C@H]2[C@@H]3C[C@H](F)C4=CC(=O)C=C[C@]4(C)[C@@]3(F)[C@@H](O)C[C@@]21C,max response,[6],-5% (inactive)
same,"parasite growth, % of DMSO control",[7],47.5%
same,"parasite growth remaining, % of DMSO control (lower = more inhibition)",[1],86.3%
same,"parasite growth, % of control (lower = inhibition)",[8],44.9%
same,"growth, % of control",[9],87.8%
same,"cell viability, % of control (lower = more cytotoxic)",[2],84.3%
same,viability (% of control),[3],52.2%
same,Potency,[4],inactive
N[C@@H](C(=O)N[C@@H]1C(=O)N2C(C(=O)O)=C(Cl)CS[C@H]12)c1ccccc1,"parasite growth, % of DMSO control",[7],80.9%
same,"parasite growth remaining, % of DMSO control (lower = more inhibition)",[1],96.8%
same,"parasite growth, % of control (lower = inhibition)",[8],115%
same,"growth, % of control",[9],97.6%
same,"cell viability, % of control (lower = more cytotoxic)",[2],133%
same,viability (% of control),[3],108%
same,Potency,[4],inactive
CC(C)(C)NC(=O)[C@H]1CC[C@H]2[C@@H]3CC[C@H]4NC(=O)C=C[C@]4(C)[C@H]3CC[C@]12C,"parasite growth, % of DMSO control",[7],60.2%
same,"parasite growth remaining, % of DMSO control (lower = more inhibition)",[1],91.7%
same,"parasite growth, % of control (lower = inhibition)",[8],53%
same,"growth, % of control",[9],72.9%
same,"cell viability, % of control (lower = more cytotoxic)",[2],25.5%
same,viability (% of control),[3],4.87%
same,Potency,[4],inactive
CCCN[C@H]1CCc2nc(N)sc2C1,"parasite growth, % of DMSO control",[7],5.95%
same,"parasite growth remaining, % of DMSO control (lower = more inhibition)",[1],92.8%
same,"parasite growth, % of control (lower = inhibition)",[8],8.29%
same,"growth, % of control",[9],6.99%
same,"cell viability, % of control (lower = more cytotoxic)",[2],133%
same,viability (% of control),[3],78%
same,Potency,[4],inactive
COc1cc([C@@H]2c3cc4c(cc3[C@H](O)[C@H]3COC(=O)[C@H]23)OCO4)cc(OC)c1OC,"parasite growth, % of control (lower = inhibition)",[8],10.2%
same,"cell viability, % of control (lower = more cytotoxic)",[2],7.94%
same,viability (% of control),[3],8.85%
same,Potency,[4],inactive

# From PubChem BioAssay (NCATS)
